GPR151 ag = activates the human receptor GPR151. Q8TDV0. PathHunter beta-arrestin GPR151 cells, luminescence. activation, % at 11.2 µM. 650,000 tested, 1% active. AID 1508602; in the data active means activation above about 4.9%;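 further: 0% = median of compound wells and 100% = cells with positive control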
TEAD-YAP inh = TEAD-YAP interaction inhibition; AID 1259422; HEK-TIYL cells, TEAD-Gal4/YAP UAS-luciferase luminescence; 640,000 tested, 1.4% active; inhibition, % at 9.12 µM; in the data active means inhibition above about 32%;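 further: 0% = median of test compound wells and 100% = reference inhibitor wells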
MITF primary = blocks human microphthalmia-associated transcription factor; inhibition, % at 2.6 µM; 650,000 tested, 0.91% active; AlphaScreen MITF homodimerization, bead proximity signal; O75030; in the data active means inhibition above about 50%;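 further: 0% = vehicle wells with protein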
FBW7 activator = human FBW7 E3 ligase activation, primary screen; AlphaScreen FBW7–phospho-cyclin E peptide binding, activator screen; normalized activity (activation), % at 26.1 µM; Q969H0; 650,000 tested, 0.13% active; in the data active means normalized activity above about 1.9%;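 further: purified mutant Fbw7 with reduced substrate affinity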
An asterisk follows results filed as active. Shown are actives, neighbours in structure and some others; about 3.4% of the full set was active somewhere.

Results for Cc1ccc(C(=O)N2CCCc3ccccc32)cc1C ?
GPR151 ag: -0.6; TEAD-YAP inh: -11.7; MITF primary: 3.6; FBW7 activator: 0.0

What do the screens show for `Cc1nc2c(C)cccn2c1C(=O)NCc1ccc2c(c1)OCO2`?
GPR151 ag: -0.8; TEAD-YAP inh: 33.5*; MITF primary: -10.7; FBW7 activator: 0.1

What do the screens show for `CCCCC(CC)CNC(=O)c1ccc2c(=O)n(CCOC)c(=O)[nH]c2c1` (configuration not stated)?
GPR151 ag: 0.0; TEAD-YAP inh: 45.0*; MITF primary: 6.0; FBW7 activator: -0.1

What do the screens show for `O=C(CCCn1nnc2ccccc2c1=O)NCC1CCCO1` (configuration not stated)?
GPR151 ag: 2.6; TEAD-YAP inh: -15.0; MITF primary: 6.3; FBW7 activator: 0.0

How did CCC(C)NC(=O)C(Cc1ccccc1)NS(=O)(=O)c1cccs1 (configuration not stated) do in these assays?
GPR151 ag: -0.8; TEAD-YAP inh: 1.1; MITF primary: -8.1; FBW7 activator: -0.1

Results for CCOC(=O)N1CCC(NCCc2ccc(F)cc2)CC1 ?
GPR151 ag: 1.8; TEAD-YAP inh: 6.1; MITF primary: 5.8; FBW7 activator: 0.2

Results for O=C(/C=C/c1cccs1)N1CCN(c2ccccc2)CC1 ?
GPR151 ag: -1.1; TEAD-YAP inh: -2.6; MITF primary: -8.1; FBW7 activator: 0.1

How did O=C(COc1ccc(Cl)cc1)N(Cc1cccs1)C1CCS(=O)(=O)C1 (configuration not stated) do in these assays?
GPR151 ag: -0.3; TEAD-YAP inh: -1.0; MITF primary: -3.6; FBW7 activator: 0.1

How did Cc1cc2c(cc1C)n(C1CC(=O)C3OCC1O3)c(=S)n2Cc1ccccc1Cl (configuration not stated) do in these assays?
GPR151 ag: 2.2; TEAD-YAP inh: 48.0*; MITF primary: 13.4; FBW7 activator: 0.1

Results for Nc1nc2cc3c(cc2s1)OCCO3 ?
GPR151 ag: -1.5; TEAD-YAP inh: 36.9*; MITF primary: 6.0; FBW7 activator: 0.1

Results for Cc1ccc(-c2nc(CSCC(=O)O)c(C)o2)cc1 ?
GPR151 ag: -0.8; TEAD-YAP inh: 80.9*; MITF primary: -3.1; FBW7 activator: -0.4

Results for COc1ccc2c(c1)CC(C(=O)Nc1ccc(-c3cn[nH]c3)cc1OCCN)CO2 (configuration not stated) ?
GPR151 ag: -0.5; TEAD-YAP inh: 38.1*; MITF primary: 27.0; FBW7 activator: -0.1

How did Cc1cccc(CC(C)N2CCC(n3nccc3NC(=O)c3ccc4c(c3)OCO4)CC2)n1 (configuration not stated) do in these assays?
GPR151 ag: -0.4; TEAD-YAP inh: -2.9; MITF primary: 0.5; FBW7 activator: 0.1

What do the screens show for `COc1ccc(-c2nc(C(N)=O)c3[nH]c(=O)n(-c4cccc(C)c4)c3n2)cc1O`?
GPR151 ag: -0.9; TEAD-YAP inh: 63.8*; MITF primary: 11.0; FBW7 activator: 0.2

What do the screens show for `COc1ccc(C2C(=O)c3ccccc3C2=O)cc1`?
GPR151 ag: -1.4; TEAD-YAP inh: -3.6; MITF primary: 7.1; FBW7 activator: -0.2

What do the screens show for `CCN(CC)c1ncnc2sc(C(=O)Nc3ccc(OC)cc3OC)c(C)c12`?
GPR151 ag: -0.3; TEAD-YAP inh: 2.2; MITF primary: -4.5; FBW7 activator: -0.1

How did O=C1N=C(N2CCCCC2)S/C1=C/c1cccc2ccccc12 do in these assays?
GPR151 ag: 0.1; TEAD-YAP inh: -55.5; MITF primary: -5.3; FBW7 activator: -0.1

How did CCCOc1ccc(C2NC(=O)NC(C)=C2C(=O)OC(C(F)(F)F)C(F)(F)F)cc1 (configuration not stated) do in these assays?
GPR151 ag: 1.2; TEAD-YAP inh: 7.5; MITF primary: 16.5; FBW7 activator: 2.1*

Results for O=C(O)c1ccc(NCc2ccc(Cl)cc2)c([N+](=O)[O-])c1 ?
GPR151 ag: -1.5; TEAD-YAP inh: 37.9*; MITF primary: 1.7; FBW7 activator: -0.1

Results for O=C1/C(=C/c2ccco2)SC(=S)N1NS(=O)(=O)c1ccccc1 ?
GPR151 ag: 1.7; TEAD-YAP inh: 8.4; MITF primary: 59.5*; FBW7 activator: 0.0

Results for CC1=C(C(=O)OCCc2ccccc2)C(c2ccc(Cl)cc2Cl)C2=C(CC(C)(C)CC2=O)N1 (configuration not stated) ?
GPR151 ag: 1.5; TEAD-YAP inh: -0.9; MITF primary: 18.8; FBW7 activator: 2.1*

Results for O=C(Nc1nc(-c2ccc(Br)cc2)cs1)c1ccc([N+](=O)[O-])cc1 ?
GPR151 ag: -0.9; TEAD-YAP inh: -7.3; MITF primary: 8.8; FBW7 activator: 0.0

Results for COc1cc(Nc2cccc(C(=O)NCCc3ccc(O)cc3)n2)cc(OC)c1OC ?
GPR151 ag: 0.9; TEAD-YAP inh: 34.9*; MITF primary: 13.0; FBW7 activator: 0.0

Bioassay records (PubChem)
